Reference: PubChem BioAssay AID2501 (Southern Research Specialized Biocontainment Screening …, 2010)
The campaign covered roughly 2,200 compounds. About 1,200 (55%) were called active. So high a share suggests a set chosen from earlier hits. This is one part of the list. Unmarked numbers belong to inactive results. Cut-off not given; nearly all actives show IC50 up to about 92 µM.

Test: counter assay for TAg ATPase ADP read-out – biochemical, ADP-Hunter, fluorescence, counter-screen (AID 2501);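 further: purified T antigen ATPase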;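 on inhibition: 0% = enzyme with vehicle and 100% = reference inhibitor wells; higher means more inhibition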
Conditions: series mostly up to 100 µM; inhibition: at the top concentration

| Structure (SMILES) | IC50 | inhibition |
| --- | --- | --- |
| CN(C)c1ccc(NC(=O)CN2CCN(CC(=O)Nc3ccc(F)cc3)CC2)cc1 | 9.6 µM (active) |  |
| O=S(=O)(O)c1cccc2c(N=Nc3ccc(O)c4ncccc34)cccc12 |  | 25.6% |
| Cc1cccc(C2c3[nH]c4ccccc4c3CCN2C(=O)c2nn(C)c(=O)c3ccccc23)n1 (stereo unspecified) |  | 16.7% |
| CN(C)c1ccc(Nc2nc(N)c([N+](=O)[O-])c(N3CCOCC3)n2)cc1 | 4.28 µM (active) |  |
| Cc1ccc(/C=N\NC(=O)COc2ccc(C)cc2[N+](=O)[O-])cc1 | 23.3 µM (active) |  |
| CC(C)=CCc1c(O)c(CC=C(C)C)c2c(c1O)-c1cc(O)c(O)cc1CC2 |  | 9.25% |
| CCOc1ccc(NC(=O)Cn2sc3nc(C)cc(C)c3c2=O)cc1 |  | 9.54% |
| NC(=O)[C@@H]1CCCCNc2c(I)cc([N+](=O)[O-])cc2C(=O)N[C@@H](CCC(=O)O)C(=O)N[C@@H](CO)C(=O)N1 |  | 7.6% |
| Cc1cc(SCC(=O)c2ccccc2)nc(C)n1 |  | 16.8% |
| COc1cccc(C(c2sc3nc(C)nn3c2O)N2CCN(c3ccccc3F)CC2)c1 (stereo unspecified) |  | -11.5% |
| CCCCNC(=S)N(CCN(C)C)Cc1cc2cc3c(cc2[nH]c1=O)OCCO3 |  | 1.93% |
| C/C(=N\NC(=O)CSc1nc2ccccc2o1)c1ccc(O)cc1 | 6.4 µM (active) |  |
| COc1ccc(/C=C2\C(=O)ON=C2c2ccccc2)cc1 |  | 14.8% |
| O=C(NCCO)c1ccc2nc(-c3ccco3)c(-c3ccco3)nc2c1 |  | -13.4% |
| Cc1cccc(-n2c3nc(=O)[nH]c(=O)c-3cc3cc([N+](=O)[O-])ccc32)c1 |  | -3.39% |
| Cc1c(NC(=O)C(C)OC(=O)/C=C/c2ccco2)c(=O)n(-c2ccccc2)n1C (stereo unspecified) |  | 12.1% |
| O=c1ccc2cc(O)c(O)cc2o1 | 11.3 µM (active) |  |
| N#C/C(=C\c1ccc(O)c(O)c1)C(=O)c1ccc(O)c(O)c1 | 3.24 µM (active) |  |
| CC(C)N1CC(C(=O)O)CC1=O (stereo unspecified) |  | -23.5% |
| O=C(Nc1ccc(O)cc1)/C(=C/c1ccco1)NC(=O)c1ccccc1 | 3.43 µM (active) |  |
| COc1ccccc1NC(=O)Oc1ccc(NC(=O)c2ccco2)cc1 | 3.94 µM (active) |  |
| Nc1c(O)cccc1C(=O)O | 7.18 µM (active) |  |
| Cc1ccc(C2=NOC(=O)/C2=C\c2ccc(C)o2)cc1 |  | -0.53% [at 50 µM] |
| COc1cccc(NC(=S)Nc2ccc(O)cc2)c1 | 1.13 µM (active) |  |
| COc1ccc(-c2nnc(SCC(=O)c3ccc[nH]3)n2-c2ccccc2)cc1 |  | -19.4% |
| Cc1ccc(-n2ncc3c(N4CCN(c5ccc(F)cc5)CC4)ncnc32)c(C)c1 |  | 19.4% |

| Structure (SMILES) | IC50 | inhibition |
| --- | --- | --- |
| CCOC(=O)/C=C/C(=O)OCC(=O)NCc1ccccc1 |  | -8.77% |
| CNc1nn(-c2cccc(Cl)c2)nc1N | 9.76 µM (active) |  |
| CNc1ccc(/C=C(\C#N)C(=O)Nc2ccccn2)cc1[N+](=O)[O-] |  | 9.32% |
| CCOc1cc(/C=N/NC(=O)Nc2ccccc2)ccc1O | 9.13 µM (active) |  |
| CC(C)c1ccc(C2CC(=O)N3CN(C)CSC3=C2C#N)cc1 (stereo unspecified) |  | 13.5% |
| COc1ccc(-c2csc(NNC3=NCCCCC3)n2)cc1 | 40 µM (active) |  |
| C#CCOCCOCCOCCNc1nc(N2CCN(C(=O)CCCCCCCCCCNC(=O)[C@H]([C@@H](C)CC)n3cc(CCCCN=C(N)N)nn3)CC2)nc(N2CCN(C(=O)CCCCCCCCCCNC(=O)[C@H](CCCN=C(N)N)n3cc(C[C@@H](C)CC)nn3)CC2)n1 |  | 11.4% |
| COc1ccc(S(=O)(=O)Nc2ccc(O)c3ccccc23)cc1 |  | 15.9% |
| CSc1ccc(CCNC(=O)C2CCCN(S(=O)(=O)N3CCOCC3)C2)cc1 (stereo unspecified) |  | -1.03% |
| CCCC1=NN2C(=N)/C(=C\c3ccc(SCc4ccco4)o3)C(=O)N=C2S1 |  | 28.8% |
| O=C1OCC/C1=C\c1ccc(O)cc1 | 7.82 µM (active) |  |
| Cc1csc(NC(=O)NC2(C(F)(F)F)Oc3ccccc3O2)n1 | 12 µM (active) |  |
| O=C(/C=C/c1ccc2ccccc2n1)N1CCN(S(=O)(=O)c2ccccc2F)CC1 |  | 12% |
| CC(C)(C)CC(=O)NC(=S)Nc1ccccc1[N+](=O)[O-] |  | -5.63% |
| COc1cccc(CN2CCN(Cc3nc(-c4cccs4)oc3C)CC2CCO)c1 (stereo unspecified) | < 1.56 µM (active) |  |
| CC1(C)OC(=O)C(=NNc2ccc(O)cc2)C(=O)O1 | 3.09 µM (active) |  |
| COc1ccc(Cc2nc3ccccc3n2CC(=O)N/N=C/c2ccc(O)cc2)cc1OC | 4.33 µM (active) |  |
| CC1=NN(c2nc(-c3ccc(C#N)cc3)cs2)C(=O)C1 |  | -10.8% |
| O=C1/C(=C\c2ccc(O)c(O)c2)N=C2CCCCCN12 | 4.83 µM (active) |  |
| CC(C)c1ccc(S(=O)(=O)N2CCN(CC(=O)c3ccc(O)c(O)c3)CC2)cc1 | 5.79 µM (active) |  |
| CC(=O)NCCc1c[nH]c2ccc(O)cc12 | 7 µM (active) |  |
| O=C(O)CN1C(=O)/C(=C\c2cc([N+](=O)[O-])ccc2OCc2ccccc2Cl)SC1=S |  | -18.7% |
| Cc1cc(NS(=O)(=O)c2ccc(NC(=O)Nc3ccc4c(c3)OCO4)cc2)no1 |  | -12.7% |
| Oc1ccc(O)cc1 | 7.46 µM (active) |  |
| Cc1ccc(S(=O)(=O)n2nc(OC(=O)c3ccccc3C)cc2N)cc1 |  | 19.6% |
